Out of some 220,000 compounds screened, about 16,000 (7.3%) were called active. Inconclusive results (about 25%) are left out. This excerpt belongs to a sample that is enriched for actives. Unmarked numbers belong to inactive results. Calls follow the shape of the dose curve; as a rule, active = well fitted inhibition curve with a large enough effect (not every such curve was filed as active); inconclusive = small, poorly fitted or top-dose-only effect, or another doubt; inactive = no such curve, though single readings can be large or run the other way.
Potency is read from the fitted curve at half-maximal effect.

The target of the assay is Aldehyde dehydrogenase 1A1 (Homo sapiens) (UniProt P00352). Put plainly: qHTS Assay for Inhibitors of Aldehyde Dehydrogenase 1 (ALDH1A1).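 As to activity, negative = inhibition: plate controls were no enzyme wells and a reference inhibitor.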 As to conditions: Purified ALDH1A1, NADH fluorescence, propionaldehyde substrate; series mostly up to 75.3 µM; activity, negative = inhibition: at the top concentration. (Quantitative high-throughput screening tests each substance at several concentrations.)
Aldehyde dehydrogenase 1A1 (Homo sapiens), sequence (P00352 whole entry, looked up): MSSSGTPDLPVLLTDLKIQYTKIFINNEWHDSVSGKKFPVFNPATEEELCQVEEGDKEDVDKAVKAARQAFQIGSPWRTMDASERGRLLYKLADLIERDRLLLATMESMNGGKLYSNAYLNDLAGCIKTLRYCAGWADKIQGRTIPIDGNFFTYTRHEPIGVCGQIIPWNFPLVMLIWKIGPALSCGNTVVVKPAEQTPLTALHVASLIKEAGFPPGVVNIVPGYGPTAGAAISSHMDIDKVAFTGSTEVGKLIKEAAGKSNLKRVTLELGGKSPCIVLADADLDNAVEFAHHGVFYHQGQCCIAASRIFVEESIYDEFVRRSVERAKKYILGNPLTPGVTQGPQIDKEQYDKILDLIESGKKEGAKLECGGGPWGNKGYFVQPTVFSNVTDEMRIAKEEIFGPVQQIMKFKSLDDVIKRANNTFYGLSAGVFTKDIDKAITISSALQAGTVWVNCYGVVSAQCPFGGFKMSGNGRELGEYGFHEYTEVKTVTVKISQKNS
Turning to `Nc1ccc(Oc2ccc(Cl)cc2)cc1`, the “activity, negative = inhibition” value is -10.1%. With `O=C(CSc1ccc([N+](=O)[O-])cn1)Nc1ccc(N2CCOCC2)c(Cl)c1`, the Potency is 22.4 µM (active). For the molecule `CCN(CC)CCN1C(=O)C(=O)/C(=C(/O)c2ccccc2)C1c1ccccc1F` (stereo not given), the Potency result was “inactive”. With `Cc1cc(/C=N/n2cnnc2)c(C)n1-c1cccc(C(=O)O)c1`, the “activity, negative = inhibition” value was 41.2%.

On to `Nc1nc(SCC(=O)N2CCN(S(=O)(=O)c3ccc(Cl)cc3)CC2)n[nH]1`, for which the “activity, negative = inhibition” value is -13.4%. `Cc1cc(C)n(CCNCc2c(C(=O)N3C[C@@H](C)O[C@@H](C)C3)nc3ccc(Cl)cn23)n1`: the “activity, negative = inhibition” value is 3.87%. Consider `CCOC(=O)c1c(NC(=O)c2ccc(N3CCOCC3)c([N+](=O)[O-])c2)sc(C)c1C`, for which the “activity, negative = inhibition” value was -13.7%. Take `CCOC(=O)CSC1=N/C(=C/c2ccc(-n3cncn3)cc2)C(=O)N1C(C)=O`: the “activity, negative = inhibition” value is 7.89%.

For `CC1=C(/C=C/C(C)=C/C=C/C(C)=C/C=C/C=C(C)/C=C/C=C(C)/C=C/C(=O)[C@]2(C)C[C@@H](O)CC2(C)C)C(C)(C)C[C@H](O)C1`, the “activity, negative = inhibition” value was -2.21%. Regarding `CCN(CC)S(=O)(=O)c1ccc(N2CCOCC2)c(C(=O)O)c1`, the “activity, negative = inhibition” value was 5.53%. With `S=C(Nc1cccc(Br)c1)N1CCn2cccc2C1c1cccnc1` (stereo not given), the “activity, negative = inhibition” value is -6.93%. Consider `Cc1cc(C)c2nc(-c3cccnc3)cc(C(=O)Nc3ccc(S(=O)(=O)Nc4onc(C)c4C)cc3)c2c1`, for which the “activity, negative = inhibition” value is 23.6%. Consider `COc1ccc(C)cc1NC(=O)Nc1ccccc1SC`, for which the “activity, negative = inhibition” value was -5.22%. Consider `NNC(=O)C1CCCn2c1nc1sc3c(c1c2=O)CCCC3` (stereo not given), for which the Potency is 12.6 µM (active). Regarding `COC(=O)C(=Nc1ccccc1)/C(C(=O)C(=O)N(C)c1ccccc1)=C(\O)c1ccc(Cl)cc1`, the Potency was 25.1 µM (active). With `CCOC(=O)c1c(C)nn(-c2ncccc2NC(=O)CCC(=O)O)c1C`, the “activity, negative = inhibition” value is 5.83%. For `COc1ccc(/C=N/NC(=O)C(C)N(c2ccc(OC)cc2)S(C)(=O)=O)cc1` (stereo not given), the “activity, negative = inhibition” value is 0.102%. As to `CCOC(=O)C1CCCN(C(=O)CN(c2ccc(OC)cc2)S(=O)(=O)c2c(C)noc2C)C1` (stereo not given), the “activity, negative = inhibition” value is 1.65%. With `O=C(COC(=O)c1ccc[nH]c1=O)Nc1ccc2c(c1)OC(F)(F)O2`, the “activity, negative = inhibition” value was 8.44%. For the molecule `O=C(CCN1C(=O)C2C3C=CC(C3)C2C1=O)Oc1ccc2ccccc2c1` (stereo not given), the “activity, negative = inhibition” value was -9.74%. Turning to `O=C(COc1ccccc1)NCc1ccc2c(c1)OCO2`, the “activity, negative = inhibition” value is 7.72%. Take `CC(NC(=O)C(=O)N/N=C/c1ccc(Cl)cc1)c1ccccc1` (stereo not given): the “activity, negative = inhibition” value was -4.56%. With `Cc1cc([N+](=O)[O-])c(N2CCC[C@@H]2C(=O)O)c([N+](=O)[O-])c1`, the “activity, negative = inhibition” value is 3.99%. Same read-out and setting: the value for `C/C(=N\NC(=O)c1nc(C)cc(C)n1)c1ccccc1` was 1.36%. Same read-out and setting: the value for `COc1ccc2c(c1)CCc1c(C(=O)Nc3c(C)n(C)n(-c4ccccc4)c3=O)noc1-2` was -2.21%; that for `C=CCn1c(=N)n(CC(O)COc2ccc(OC)cc2)c2ccccc21` (stereo not given) was -1.74%.

Regarding `NC(=O)c1ccc(NC(=O)COC(=O)C(Cc2ccccc2)NC(=O)c2ccccc2)cc1` (stereo not given), the Potency is 0.891 µM (active). On to `S=C(Nc1ccc2c(c1)OCO2)N1CCCC1`, for which the “activity, negative = inhibition” value was -14.8%.

For the molecule `CC1CCN(c2nc3c(c(=O)[nH]c(=O)n3C)n2CCCc2ccccc2)CC1`, the Potency was 31.6 µM (active). In the case of `Cc1cc(C(=O)CC#N)c(C)n1-c1c(C)n(C)n(-c2ccccc2)c1=O`, the “activity, negative = inhibition” value is 17.2%. Consider `C=C(C)C(=O)c1ccc(F)cc1`, for which the “activity, negative = inhibition” value is 0.333%. Turning to `CC(C)(C)c1ccc(/C=C2\Oc3c(ccc(O)c3CN3CCN(CCO)CC3)C2=O)cc1`, the “activity, negative = inhibition” value is -12.5%. As for `C=CCNc1scc(-c2ccccc2)[n+]1CC=C`, the “activity, negative = inhibition” value was 6.41%. Regarding `CSc1nc2sc3c(c2c(=O)[nH]1)CCc1ccccc1-3`, the “activity, negative = inhibition” value is 11.5%. Consider `COC(=O)[C@@H]1CC[C@H](C)[C@@H](c2ccc(C)cc2)N1C(=O)c1ccc(/C=N/O[C@H](C)c2cn([C@@H]3COC[C@H]3O)nn2)cc1`, for which the “activity, negative = inhibition” value was -3.19%. `NC1=C([N+](=O)[O-])C(c2ccccc2)C2=C(CCCC2=O)O1` (stereo not given): the “activity, negative = inhibition” value is -2.58%.

With `S=C(c1ccc(-c2ccccc2)o1)N1CCCCC1`, the Potency is 3.55 µM (active). In the case of `CN1CCN(CC(=O)C23CC4CC(CC(C4)C2)C3)CC1`, the Potency is 20 µM (active). For `COc1ccccc1-n1ccnc1SCC(=O)NC(C)(C)C`, the “activity, negative = inhibition” value is 3.5%. As for `CC(C)Nc1nnc(SCC(=O)/C=C2\N(C)c3ccccc3C2(C)C)s1`, the “activity, negative = inhibition” value was -2.25%.

As for `Cc1cc(C(=O)Nc2ccccc2N2CCOCC2)c2ccccc2n1`, the “activity, negative = inhibition” value was -2.76%. The same measure, in the same setting: the value for `CCC(C)(C)NC(=O)/C=C/c1cc(OC)c(OC)c(S(=O)(=O)N2CCc3ccccc32)c1` was 0.69%. Regarding `Cc1cc(NC(=O)c2cccc(N3C(=O)CCC3=O)c2)no1`, the Potency was 28.2 µM (active).

Turning to `CCOC(=O)c1c(N)nn(C(=O)c2ccccc2)c1-c1ccccc1`, the “activity, negative = inhibition” value is 6.37%. Still for that read-out and setting: under `CC(=O)Cc1nsc(NC(=O)c2csc3c2CCCC3)n1` stands -11%. `C#Cc1ccc([C@@H]2C=C(C(=O)O)O[C@H](OCCCCO)C2)cc1`: the “activity, negative = inhibition” value is -7.97%. Take `NS(=O)(=O)c1ccc(NC(=S)NC(=O)c2cccc(Br)c2)cc1`: the Potency is 25.1 µM (active). Regarding `CC1=C(C(=O)OC2CCCCC2)C(c2cccnc2)n2ncnc2N1` (stereo not given), the Potency is 20 µM (active). For the molecule `O=C(CSc1n[nH]c(-c2cccnc2)n1)Nc1ccnc2ccccc12`, the “activity, negative = inhibition” value is -11.2%.

In the case of `O=C(/C=C/c1ccc(F)cc1)NCCNC(=O)/C=C/c1ccc(F)cc1`, the “activity, negative = inhibition” value is 10.5%. Still for that read-out and setting: under `COc1ccc(-n2nnnc2SCc2nc(N)nc(N3CCOCC3)n2)cc1` stands 17.4%. For `Cc1cccc(C(=O)NCC(=O)OCC(=O)N2CC3(C)CC2CC(C)(C)C3)c1` (stereo not given), the “activity, negative = inhibition” value is 3.13%.

In the case of `N#CCCN1CCN(S(=O)(=O)c2ccc(S(=O)(=O)N3CCCC3)cc2)CC1`, the “activity, negative = inhibition” value was -6.46%. Turning to `CCOc1cccc(/C(O)=C2/C(=O)C(=O)N(CCOC)C2c2ccncc2)c1` (stereo not given), the “activity, negative = inhibition” value is -3.89%. On to `CCCCCc1ccc(-c2ccc(OCC)cc2)nc1`, for which the “activity, negative = inhibition” value is 3.76%.

The record behind these values is PubChem BioAssay AID1030 (National Center for Advancing Translational Sciences (NCATS), 2008).
